PrPC surface inh = cell surface PrPC inhibition, primary TR-FRET screen | P04156 | TR-FRET read-out | inhibition, % at 13.8 µM | 0.43% of 370,000 active | AID 720596; in the data active = inhibition above about 24%; also: 0% = median of the test wells and 100% = reference compound wells
Sa RN4220 lethal = kills Staphylococcus aureus RN4220; inhibition, % (test concentration not listed); 0.33% of 330,000 active; S. aureus RN4220 growth, OD600, 16 h; AID 1259311; in the data active = inhibition above about 85%;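 also: plate controls were untreated cells for no effect and reference antibiotic for full effect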
BJeLR viability = BJeLR cell viability loss; inhibition, % (test concentration not listed); 0.17% of 300,000 active; BJeLR (HRASV12) viability, CellTiter-Glo ATP luminescence, 48 h; in the data active = inhibition above about 50%
Sa ugtP lethal = growth inhibition of S. aureus ugtP deletion strain | S. aureus RN4220 ugtP deletion, OD600 growth, 16 h | growth inhibition, % (test concentration not listed) | 0.54% of 330,000 active | AID 1259309; in the data active = growth inhibition above about 68%;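 also: plate controls were untreated wells for no effect and antibiotic for full effect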
Starred values were filed as active, the others as inactive; / = no result given; ! = not active in a repeat. An excerpt weighted towards active compounds, which were near 0.95% of everything screened.

SMILES	PrPC surface inh	Sa RN4220 lethal	BJeLR viability	Sa ugtP lethal
COc1ccc(C(C)=NNC(=S)NCCc2ccccc2)cc1	/	4	/	-11
Clc1ccc(N=c2ssnc2Cl)nc1	1	26	-4	95*
Cn1nc([N+](=O)[O-])nc1Sc1nnc(-c2ccccc2)o1	7	2	56*	11
COc1ccc(C=NNc2nc(-c3ccc(C)cc3)c(NC(C)=O)s2)cc1OC	/	3	/	11
Cc1ccc(-n2c(C)cc(C(=O)NS(=O)(=O)c3ccc(C)cc3)c2C)cc1	3	2	8	98*
O=C(NN=C1CCCc2ccccc21)c1cccc(Br)c1	/	19	/	10
COc1ccc(C)cc1NC(=O)c1nnn(Cc2cccc(C(F)(F)F)c2)c1N	13	-3	-20	98*
Cc1ccc(C(=O)NN=Cc2cc3c(cc2Br)OCO3)cn1	/	2	/	8
CC=C(C)C(=O)OC1c2c(ccc3ccc(=O)oc23)OC1C(C)(C)OC(=O)C(C)=CC (configuration not stated)	/	-4	/	97*
CC1=NNC(=O)/C1=C\c1cn(-c2ccccc2)nc1-c1cccs1	2	-4	56*	-10
O=C(/C=C/c1cccs1)NC(=S)Nc1ccc(C(=O)O)cc1	-10	/	-3	/
Clc1ccc(C2C3CN(Cc4cccnc4)C(c4ccccc4)C34CC2(c2ccccc2)C4)cn1 (configuration not stated)	/	-5	/	-1
O=C(NN=Cc1cccs1)c1ccc2c(c1)OCO2	/	4	/	1
COc1ccc(Nc2nc(-c3cccs3)nc3ccccc23)cc1	15	11	-4	95*
CN1CCN(c2ccc(NC(=S)NC(=O)/C=C/c3ccco3)cc2)CC1	-22	0	-4	89*
COc1ccc(-c2ccc(SC)nn2)cc1	-1	4	66*	2
CCN1C(=O)C(=Cc2cccc(OC)c2Oc2ccc([N+](=O)[O-])cc2[N+](=O)[O-])SC1=S	-3	-8	94*	-7
O=C(Nc1cccnc1)c1cccc(-c2cc3ccccc3oc2=O)c1	-4	3	-9	1
Cc1cc(=O)oc2c(O)c(O)ccc12	1	/	/	/
CCCCCCCCCC[n+]1cccc2c3ccccc3ccc21	24	100*	60*	100*
CCOc1ccc(Cc2c(Cl)nc(SC)nc2OC)cc1	1	-3	-1	83
CCOC(=O)c1c2c(n(C)c1COC)C(=O)C(=O)c1ccc(Br)cc1-2	/	/	69*	/
CC1CN(C)C(C)CC1OC(=O)C(c1ccccc1)c1ccccc1 (configuration not stated)	-1	1	0	86*
CCCCNC(=S)NN=Cc1ccccc1F	/	4	/	16
CCCCNS(=O)(=O)/C=C/c1cc(C)ccc1CNC(=O)OC(C)(C)C	13	/	/	/
SMILES	PrPC surface inh	Sa RN4220 lethal	BJeLR viability	Sa ugtP lethal
COc1cc(C=NO)cc(Br)c1OC	/	0	/	6
O=C(NNC1=C(C(=O)C(F)(F)F)CCC1)c1ccc(Br)cc1	11	101*	-7	100*
Cc1ccc(C2C(C#N)=C(N)Oc3cc(N)ccc32)cc1 (configuration not stated)	-17	7	4	1
O=C(NC(=S)Nc1ccc(N2CCOCC2)cc1)c1ccc(Cl)cc1	-3	3	-2	87*
CCCCCCn1c(=O)c(C(=O)Nc2nc(CC(=O)OCC)cs2)c(O)c2ccccc21	-1	43	-9	21
CC(=O)CC1(O)C(=O)N(Cc2ccccc2)c2ccccc21 (configuration not stated)	0	3	-10	-7
O=Cc1ccc2ccc3cccnc3c2n1	6	5	1	1
C=C1C(=O)O[C@@H]2C[C@@H](C)[C@H]3C=CC(=O)[C@]3(O)C[C@@H]12	-10	/	66*	/
COc1cc(C=NNC(=O)c2cccnc2)ccc1OS(=O)(=O)c1cc(C)ccc1C	/	8	/	8
Cc1cccc(N=Cc2c(O)ccc3oc4c(c23)CCCC4)n1	/	5	/	13
CCOC(=O)C1=C(C)N=C2c3ccccc3C(=O)C2C1c1ccc(Cl)cc1 (configuration not stated)	-1	88*	7	46
O=C1NCC(Cc2ccc(O)cc2)N(CCc2cccc3ccccc23)C1=O (configuration not stated)	/	8	/	-2
